Reference: PubChem BioAssay (NCATS)
“And” between values parts separate entries of the source, which are not always exact repeats. Equal entries are not always repeated. Records with an inconclusive call do not appear. The source made the active and inactive calls. Unless noted, calls follow the shape of the dose curve; as a rule, active = well fitted curve in the direction sought with a large enough effect; inconclusive = small, poorly fitted or top-dose-only effect, or another doubt; inactive = no such curve, though single readings can be large; an effect the other way counts as inactive or inconclusive.

Tests used:
[1] = target: Thyroid hormone receptor beta (Homo sapiens) (UniProt P10828); assay: qHTS assay for small molecule antagonists of thyroid hormone receptor beta signaling (AID 588547; active = well fitted inhibition curve with a large enough effect in the signal ratio, with a control signal flat, not every such curve was filed as active; the % refers to the signal ratio;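 also: cells stimulated with 0.4 nM T3 agonist during compound exposure; % is scaled to controls: 0 for no effect and ±100 for the full control effect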); details: TR-UAS-bla HEK293, beta-lactamase ratio, antagonist mode, 18 h
Summary of the method: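 Inhibition of T3-driven (0.4nM final) beta-lactamase reporter activity was measured over 0.59 nM to 92 uM compound after 18 h at 37 C. The cells were GripTite HEK293 TR-UAS-bla in charcoal/dextran-stripped serum, with CCF4 ratio read-out and IC50 from Hill fits.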

[2] = target: Voltage-gated inwardly rectifying potassium channel KCNH2 (Homo sapiens) (UniProt Q12809); assay: qHTS Assay for Small Molecule Inhibitors of the Human hERG Channel Activity (AID 588834); details: U2OS BacMam hERG, FluxOR thallium flux fluorescence; series mostly up to 46.1 µM;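 also: top concentration of the series differs between compounds; % is scaled to controls: 0 for no effect and ±100 for the full control effect; lower thallium flux fluorescence means stronger hERG block; nearly all actives have a fitted effect of over 50% in size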
Summary of the method: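 Homogeneous FluxOR thallium flux assay using hERG-expressing U2OS cells (BacMam). Compound treatment about 10 minutes preceded stimulation; reduced fluorescence taken as channel block.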

[3] = target: Luciferin 4-monooxygenase (Photinus pyralis) (UniProt P08659); assay: Biochemical firefly luciferase enzyme assay for NPC (AID 624030);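 also: purified P. pyralis luciferase at 10 nM with luciferin and ATP substrate; 0% = DMSO and -100% = full luciferase inhibition by PTC124 control; nearly all actives have a fitted effect of over 70% in size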; details: purified P. pyralis luciferase, luminescence, 5 min; series mostly up to 58.6 µM
Summary of the method: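 Direct inhibition of firefly luciferase enzyme (10 nM final, 50 mM Tris Acetate) assessed by luminescence within 5 minutes. Percent activity scaled between DMSO and PTC124 positive control, with concentration-effect curves classified by fit quality and response.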

[4] = S16 Schwann cell viability assay (CellTiter-Glo assay) (AID 624031); details: S16 rat Schwann cells viability, 24 h; series mostly up to 57.5 µM;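 also: native untransfected S16 rat Schwann cells; cellular ATP luminescence as a viability measure; plate controls were DMSO-treated cells for no effect and cell-free wells for full effect; nearly all actives have a fitted effect of over 70% in size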
Summary of the method: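 Rat S16 Schwann cells without reporter constructs received compound or DMSO for 24 h at 37 °C under 5% CO2. Cellular ATP was then quantified by CellTiter-Glo luminescence, with vehicle wells defined as 0% activity and cell-free wells as reference.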

[5] = S16 Schwann cell PMP22 intronic element firefly luciferase assay (AID 624032); details: S16 rat Schwann cells, PMP22 element FLuc, 24 h; series mostly up to 57.5 µM;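 also: plate controls were DMSO for no effect and PTC124 positive control mean for full effect; nearly all actives have a fitted effect of over 30% in size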
Summary of the method: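 Luciferase reporter of PMP22 intronic-element expression in stably transfected S16 rat Schwann cells, read by ONE-Glo luminescence after 24 h compound exposure at 37 C. Activity scaled between DMSO (0%) and positive-control PTC124; concentration-effect curves quality-classified.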

[6] = qHTS assay for small molecule agonists of the antioxidant response element (ARE) signaling pathway (AID 651741; active = well fitted activation curve with a large enough effect in the signal ratio; the % refers to the signal ratio; also: % of control where 0% means no effect); details: HepG2 ARE-bla reporter, beta-lactamase FRET ratio, 16 h; series mostly up to 96 µM
Summary of the method: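 Agonist activity is measured as ARE-driven beta-lactamase expression in a stable HepG2 reporter line, using 16 h compound treatment at 37 C and a FRET substrate fluorescence readout after 2 h.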

[7] = qHTS assay for small molecule activators of the p53 signaling pathway (AID 651743; active = well fitted activation curve with a large enough effect in the signal ratio, not every such curve was filed as active; the % refers to the signal ratio; also: % of control where 0% means no effect); details: HCT-116 p53RE-bla, beta-lactamase FRET ratio, 16 h; activation: hits give high values
Summary of the method: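 A beta-lactamase reporter under p53 response element control, stably carried by HCT-116 cells, reported pathway activation. Test compounds were applied for 16 hours at 37 C, and fluorescence was measured 2 hours after adding the B/G FRET substrate.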

[8] = qHTS assay for environmental chemicals that activate the Aryl hydrocarbon Receptor (AhR) signaling pathway (AID 651777); details: 1A2-DRE human hepatoma cells, luciferase, 24 h; activation: hits give high values; also: % of control where 0% means no effect; nearly all actives have a fitted effect of over 15% in size
Summary of the method: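 Measured luciferase activity, read 30 min after One-Glo addition at room temperature, from human hepatoma cells bearing a dioxin response element–CYP1A2 promoter reporter and exposed to compound for 24 hr at 37 C.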

[9] = target: Peroxisome proliferator-activated receptor alpha (Homo sapiens) (UniProt Q07869); assay: qHTS assay for small molecule agonists of the peroxisome proliferator-activated receptor alpha (PPARalpha) signaling pathway (AID 651778); details: PathHunter PPARalpha complementation, chemiluminescence, 6 h; hits give high values; also: % of control where 0% means no effect
Summary of the method: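 Chemiluminescence from complemented enzyme reported PPARalpha activation in cells after 6 hr of compound treatment at 37 C. The detection reagent was incubated for 60 min at room temperature, and compounds were scored as agonists.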

[10] = S16 Schwann cell PMP22 intronic element beta-lactamase assay (AID 624044; calls by dose curve;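 also: 0% = DMSO and -100% = potassium clavulanate positive control; nearly all actives have a fitted effect of over 15% in size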); details: S16 rat Schwann cells, PMP22 element beta-lactamase FRET, 24 h; ratio activity, negative = inhibition: at 38.3 µM (top of the series) unless noted
Summary of the method: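 Beta-lactamase reporter under a PMP22 intronic regulatory element in stable S16 rat Schwann cells; 24 h compound exposure. 460 nm blue signal normalized between DMSO (0%) and potassium clavulanate, with 535 nm FRET tracking viability; curves classed by r2 and response.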

[11] = qHTS assay for small molecule disruptors of the mitochondrial membrane potential - 1 hr assay (AID 651754; calls by dose curve; also: % is scaled to controls: 0 for no effect and ±100 for the full control effect; nearly all actives have a fitted effect of over 35% in size); details: series mostly up to 92.2 µM
Summary of the method: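 Read-out: dye fluorescence at 490 nm ex/535 nm em (monomers) and 540 nm ex/590 nm em (aggregates) in HepG2 cells. Compound exposure 1 hr at 37C, followed by 30 min dye loading.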

[12] = qHTS assay for small molecule disruptors of the mitochondrial membrane potential - 5 hr assay (AID 651755; calls by dose curve; also: % is scaled to controls: 0 for no effect and ±100 for the full control effect; nearly all actives have a fitted effect of over 40% in size); details: JC-1-type ratio dye; series mostly up to 92.2 µM
Summary of the method: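 Membrane-potential dye readout: red aggregate (540 ex/590 em) versus green monomer (490 ex/535 em) fluorescence after 30 min dye loading, following 5 hr compound exposure at 37C of overnight-plated HepG2 cells.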

[13] = qHTS assay for small molecule activators of the nuclear factor-kappa B (NF-kB) signaling pathway (AID 651749; active = well fitted activation curve with a large enough effect in the signal ratio; the % refers to the signal ratio; also: % of control where 0% means no effect); details: NF-kB-bla ME-180 cells, beta-lactamase FRET ratio, 16 h; hits give high values
Summary of the method: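 FRET-based beta-lactamase detection in ME-180 cells reports NF-kB response-element-driven transcription following overnight (16 hr) compound treatment.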

[14] = target: Tumor necrosis factor (Homo sapiens) (UniProt P01375); assay: qHTS assay to identify small molecules that stimulate Tumor Necrosis Factor-alpha (TNF-alpha) secretion (AID 651757; active = well fitted curve in the direction sought with a large enough effect in the signal ratio; the % refers to the signal ratio; also: 0% is about no effect); details: Human cells, HTRF 665/615 ratio; series mostly up to 92.2 µM
Summary of the method: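 THP-1 cells, 3000/well; compound 17 hrs, 37 C; add cryptate/XL665 anti-TNF-alpha antibody pair; 3 hr RT; TR-FRET (HTRF) read of secreted TNF-alpha. Quantitative HTS format.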

[15] = qHTS assay to identify small molecules that stimulate interleukin-8 (IL-8) secretion (AID 651758; active = well fitted activation curve with a large enough effect in the signal ratio; the % refers to the signal ratio; also: 0% is about no effect); details: HTRF ratio (665/615); series mostly up to 92.2 µM
Summary of the method: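 Secreted IL-8 measured homogeneously by TR-FRET (two labelled anti-IL-8 antibodies, 1-3 h at room temperature) after a 16 h, 37 C compound treatment of THP-1 cells at 2000 cells/well.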

Voltage-gated inwardly rectifying potassium channel KCNH2 (Homo sapiens), sequence (Q12809 whole entry, looked up): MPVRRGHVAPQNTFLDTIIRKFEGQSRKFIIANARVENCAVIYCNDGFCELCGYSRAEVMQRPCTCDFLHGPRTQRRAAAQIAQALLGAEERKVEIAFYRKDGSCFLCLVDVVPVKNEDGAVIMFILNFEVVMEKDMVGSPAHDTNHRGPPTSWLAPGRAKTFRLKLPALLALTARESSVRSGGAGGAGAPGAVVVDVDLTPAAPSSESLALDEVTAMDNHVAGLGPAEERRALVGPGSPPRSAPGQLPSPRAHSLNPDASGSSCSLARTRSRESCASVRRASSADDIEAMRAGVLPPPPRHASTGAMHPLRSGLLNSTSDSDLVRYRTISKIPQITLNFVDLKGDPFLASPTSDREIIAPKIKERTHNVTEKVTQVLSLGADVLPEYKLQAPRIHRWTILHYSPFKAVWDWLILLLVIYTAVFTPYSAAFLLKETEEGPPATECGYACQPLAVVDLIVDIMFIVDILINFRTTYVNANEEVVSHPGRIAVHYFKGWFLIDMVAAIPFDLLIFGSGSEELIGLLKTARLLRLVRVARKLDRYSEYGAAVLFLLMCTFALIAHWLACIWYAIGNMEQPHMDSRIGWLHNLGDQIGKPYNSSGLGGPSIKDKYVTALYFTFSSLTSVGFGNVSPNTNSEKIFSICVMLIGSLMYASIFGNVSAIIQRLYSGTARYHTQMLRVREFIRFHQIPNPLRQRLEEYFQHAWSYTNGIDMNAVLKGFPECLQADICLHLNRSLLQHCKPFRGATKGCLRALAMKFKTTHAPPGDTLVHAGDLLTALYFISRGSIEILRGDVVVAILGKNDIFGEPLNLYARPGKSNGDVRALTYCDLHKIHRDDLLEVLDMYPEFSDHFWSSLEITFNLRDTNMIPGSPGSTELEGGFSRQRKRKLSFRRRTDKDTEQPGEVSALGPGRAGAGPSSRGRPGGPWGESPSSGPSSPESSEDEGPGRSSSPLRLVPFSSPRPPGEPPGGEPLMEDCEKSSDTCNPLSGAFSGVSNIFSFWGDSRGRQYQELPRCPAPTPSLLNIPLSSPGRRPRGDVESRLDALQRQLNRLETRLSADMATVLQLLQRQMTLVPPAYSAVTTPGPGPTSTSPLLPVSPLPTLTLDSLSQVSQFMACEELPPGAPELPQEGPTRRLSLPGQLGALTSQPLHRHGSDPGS
Luciferin 4-monooxygenase (Photinus pyralis), sequence (P08659 whole entry, looked up): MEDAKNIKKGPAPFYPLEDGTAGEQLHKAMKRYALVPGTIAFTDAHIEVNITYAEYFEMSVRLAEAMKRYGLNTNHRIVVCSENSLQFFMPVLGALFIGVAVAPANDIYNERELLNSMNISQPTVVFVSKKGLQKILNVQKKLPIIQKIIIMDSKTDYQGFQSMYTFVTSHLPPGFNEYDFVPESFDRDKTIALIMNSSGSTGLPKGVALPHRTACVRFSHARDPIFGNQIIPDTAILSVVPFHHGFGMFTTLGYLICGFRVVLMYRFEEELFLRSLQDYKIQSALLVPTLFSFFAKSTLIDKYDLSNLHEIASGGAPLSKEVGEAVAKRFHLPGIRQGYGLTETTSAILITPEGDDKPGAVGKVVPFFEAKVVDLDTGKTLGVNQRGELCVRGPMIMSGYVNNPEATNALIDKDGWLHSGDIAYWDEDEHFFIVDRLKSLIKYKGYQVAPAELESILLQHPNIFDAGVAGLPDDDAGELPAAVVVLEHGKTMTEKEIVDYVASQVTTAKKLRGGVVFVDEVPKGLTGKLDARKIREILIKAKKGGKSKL
Tumor necrosis factor (Homo sapiens), sequence (P01375 whole entry, looked up): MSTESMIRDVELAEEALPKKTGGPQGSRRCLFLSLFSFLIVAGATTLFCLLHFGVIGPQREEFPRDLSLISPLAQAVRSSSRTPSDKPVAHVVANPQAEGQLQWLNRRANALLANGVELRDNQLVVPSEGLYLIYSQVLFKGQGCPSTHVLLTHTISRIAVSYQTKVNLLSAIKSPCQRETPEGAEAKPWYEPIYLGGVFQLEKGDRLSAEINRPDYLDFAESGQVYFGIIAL
Peroxisome proliferator-activated receptor alpha (Homo sapiens), sequence (Q07869 whole entry, looked up): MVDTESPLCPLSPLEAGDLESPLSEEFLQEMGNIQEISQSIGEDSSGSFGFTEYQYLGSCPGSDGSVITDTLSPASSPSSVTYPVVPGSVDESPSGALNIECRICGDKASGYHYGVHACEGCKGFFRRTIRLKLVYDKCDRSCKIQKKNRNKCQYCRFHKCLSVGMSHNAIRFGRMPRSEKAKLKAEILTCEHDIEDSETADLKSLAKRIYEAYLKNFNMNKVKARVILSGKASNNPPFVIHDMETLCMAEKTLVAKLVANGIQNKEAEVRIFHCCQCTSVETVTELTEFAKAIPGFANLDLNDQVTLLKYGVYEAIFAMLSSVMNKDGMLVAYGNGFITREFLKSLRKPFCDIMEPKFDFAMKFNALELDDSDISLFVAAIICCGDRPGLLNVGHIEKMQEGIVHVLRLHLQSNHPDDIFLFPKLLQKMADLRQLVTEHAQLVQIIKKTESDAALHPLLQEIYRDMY
Thyroid hormone receptor beta (Homo sapiens), sequence (P10828 whole entry, looked up): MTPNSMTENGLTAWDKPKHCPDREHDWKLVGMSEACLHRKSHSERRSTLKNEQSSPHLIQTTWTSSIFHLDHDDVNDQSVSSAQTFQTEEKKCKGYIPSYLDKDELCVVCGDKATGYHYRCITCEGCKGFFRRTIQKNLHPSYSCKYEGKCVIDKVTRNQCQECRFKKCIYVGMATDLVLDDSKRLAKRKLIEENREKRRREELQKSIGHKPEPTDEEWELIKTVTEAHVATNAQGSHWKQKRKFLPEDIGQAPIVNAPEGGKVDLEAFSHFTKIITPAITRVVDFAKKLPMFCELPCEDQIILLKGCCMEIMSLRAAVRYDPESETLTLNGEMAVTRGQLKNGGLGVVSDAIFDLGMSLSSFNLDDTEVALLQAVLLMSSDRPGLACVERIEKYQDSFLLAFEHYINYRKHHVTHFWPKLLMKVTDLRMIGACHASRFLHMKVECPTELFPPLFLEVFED

Cc1ccc(S(=O)(=O)NCl)cc1
inactive: activity change % (negative = inhibition) [1] 3.3% | Potency [2] | Potency [3] | Potency [4] | Potency [5] | Potency [6] | activation [7] -0.574% | activation [8] -2.28% | max response [9] -0.128%

O.O.O.O.O.O.O.O=S(=O)([O-])[O-].[Co+2]
inactive: activity change % (negative = inhibition) [1] 12.3% | Potency [2] | Potency [3] | Potency [4] | Potency [5] | ratio activity, negative = inhibition [10] -3.44% | Potency [11] | Potency [12] | activation [8] -0.475% | max response [9] -1.84%

C[C@H](CCC(=O)O)[C@H]1CC[C@H]2[C@@H]3[C@H](O)C[C@@H]4C[C@H](O)CC[C@]4(C)[C@H]3C[C@H](O)[C@]12C
inactive: activity change % (negative = inhibition) [1] 5.64% | Potency [2] | Potency [6] | activation [7] -1.29% | activation [13] -0.745% | Potency [11] | Potency [12] | Potency [14] | activation [8] -1.36% | max response [9] 0.161%

CCCCCCCCCCCCCCCCCC(=O)OC[C@@H](O)[C@H]1OC[C@H](O)[C@H]1O
inactive: activity change % (negative = inhibition) [1] 11.4% | Potency [2] | Potency [3] | Potency [4] | Potency [5] | ratio activity, negative = inhibition [10] 1.3% | Potency [6] | activation [7] -1.65% | activation [13] -0.074% | activation [8] 0.366% | max response [9] 12.5%

OB(O)O
inactive: activity change % (negative = inhibition) [1] 3.84% and -13.5% | Potency [2] | Potency [3] | Potency [4] | Potency [5] | ratio activity, negative = inhibition [10] 0.47% | Potency [6] | activation [7] -0.565% and -2.3% | Potency [11] | Potency [12] | Potency [14] | Potency [15] | activation [8] 0.198% and -2.21% | max response [9] -2.01% and 0.448%

NC(N)=O
inactive: activity change % (negative = inhibition) [1] -11.3% | Potency [2] | Potency [4] | ratio activity, negative = inhibition [10] 0.531% | activation [13] 1.05% | Potency [11] | Potency [12] | Potency [14] | max response [9] -1.08%

OC[C@H]1O[C@@H]2O[C@H]3[C@H](O)[C@@H](O)[C@@H](O[C@H]4[C@H](O)[C@@H](O)[C@@H](O[C@H]5[C@H](O)[C@@H](O)[C@@H](O[C@H]6[C@H](O)[C@@H](O)[C@@H](O[C@H]7[C@H](O)[C@@H](O)[C@@H](O[C@H]1[C@H](O)[C@H]2O)O[C@@H]7CO)O[C@@H]6CO)O[C@@H]5CO)O[C@@H]4CO)O[C@@H]3CO
inactive: activity change % (negative = inhibition) [1] 12.7% and -5.44% | Potency [2] | Potency [3] | Potency [4] | ratio activity, negative = inhibition [10] 1.18% | Potency [6] | Potency [11] | Potency [12] | Potency [14] | Potency [15] | activation [8] 1.89% and -0.569% | max response [9] -0.429% and -5.48%
